Experimental data published in PubChem BioAssay (NCATS).
Several values for one entry are separate records, joined by “and”; a condition that tells them apart may be missing. Identical values can stand only once. Results filed as inconclusive are left out. Activity calls are given as the source filed them. Unless noted, calls come from the whole dose curve; as a rule, active = well fitted curve in the direction sought with a large enough effect; inconclusive = small, poorly fitted or top-dose-only effect, or another doubt; inactive = no such curve, though single readings can be large; an effect the other way counts as inactive or inconclusive.

Experiments:
[1] = qHTS Screen of the MIPE 4.0 Collection Against Ewings Sarcoma (RDES) (AID 1259252); note: nearly all actives have a fitted effect of over 35% in size; note: potency is the fitted concentration of half-maximal effect
How it was run: (§1)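 Here, cells in 5% FBS RPMI were exposed for two days (48 h) to compound dilutions added four hours after plating. ATP-based CellTiter-Glo luminescence measured viability, normalized to vehicle and no-cell blanks.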

[2] = qHTS Screen of the MIPE 4.0 Collection Against Ewings Sarcoma (TC71) (AID 1259253); note: nearly all actives have a fitted effect of over 40% in size; note: potency is the fitted concentration of half-maximal effect
How it was run: as §1

[3] = qHTS Screen of the MIPE 4.0 Collection Against Ewings Sarcoma (TC32) (AID 1259256); note: nearly all actives have a fitted effect of over 45% in size; note: potency is the fitted concentration of half-maximal effect
How it was run: as §1

[4] = Identifying Small Molecule Inhibitors of Pancreatic Cancer Stem Cells (A2780, Spheroid) (AID 1259357); conditions: Potency: A2780 spheroid viability;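 note: compound exposure lasted 48 h before the ATP luminescence read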; note: potency is the fitted concentration of half-maximal effect
How it was run: (§2)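 Spheroids grown 14 days in stem cell media on hydrogel-coated nonadherent plates; 2D lines seeded directly. Compounds added after 4 h attachment, 48 h at 37C, 5% CO2; CellTiter-Glo luminescence normalized to DMSO (no inhibition) and no-cell wells (full inhibition).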

[5] = Identifying Small Molecule Inhibitors of Pancreatic Cancer Stem Cells (SN12C, Adherent) (AID 1259358);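 note: potency is the fitted concentration of half-maximal effect; cell survival measured after 48 h of compound exposure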
How it was run: (§3)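 Luminescent ATP readout (CellTiter-Glo) quantifies surviving cells after a 48 h drug incubation. Normalization uses DMSO wells as no inhibition and media-only wells as full inhibition; bortezomib served as positive control.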

[6] = Identifying Small Molecule Inhibitors of Pancreatic Cancer Stem Cells (SN12C, Spheroid) (AID 1259360); conditions: Potency: SN12C spheroid viability; note: potency is the fitted concentration of half-maximal effect
How it was run: as §2

[7] = Identifying Small Molecule Inhibitors of Pancreatic Cancer Stem Cells (A278, Adherent) (AID 1259361); note: nearly all actives have a fitted effect of over 35% in size
How it was run: as §3

[8] = Identifying Small Molecule Inhibitors of Pancreatic Cancer Stem Cells (Panc1, Adherent) (AID 1259362); conditions: Potency: viability; note: potency is the fitted concentration of half-maximal effect
How it was run: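 Cytotoxicity read by CellTiter-Glo luminescence after 48 h compound exposure at 37C; percent activity scaled between DMSO-treated cells and cell-free wells. Spheroid formats used cells pre-formed 14 days in stem cell media on hydrogel.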

[9] = NS1 protein of Zika virus - qHTS assay to identify small molecule inhibitors in human HEK 293 cells (AID 1347053); note: nearly all actives have a fitted effect of over 55% in size; note: potency is the fitted concentration of half-maximal effect
How it was run: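 Read-out is a two-antibody TR-FRET for ZIKV NS1, normalized between uninfected cells and infected cells. Compound added 1 h before MR766 infection at MOI 0.5; human HEK 293 cells incubated 24 h, 37 C.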

[10] = Natriuretic polypeptide receptor (hNpr1) antagonism - Pilot counterscreen GloSensor control cell line (AID 1347045; calls by dose curve; note: series mostly up to about 38 µM; % is set by controls: 0 for no effect and ±100 for the full control effect)
How it was run: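 Control counterscreen: luciferase cGMP-biosensor HEK293 cells (no Npr1) received compound for 30 min at room temperature after GloSensor substrate loading. Luminescence was measured before and 20 min after soluble guanylyl cyclase activation by 50 uM nitroprusside.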

[11] = target: Atrial natriuretic peptide receptor 1 (Homo sapiens) (UniProt P16066); test: Natriuretic polypeptide receptor (hNpr1) antagonism - Pilot screen (AID 1347049; calls by dose curve;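 note: HEK293 cells with hNpr1 and GloSensor cGMP luciferase stimulated by 0.1 nM hNppA; agonist-evoked cGMP luminescence read 20 min after hNppA addition; potency is the fitted concentration of half-maximal effect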)
Atrial natriuretic peptide receptor 1 (Homo sapiens), sequence (P16066 whole entry, looked up): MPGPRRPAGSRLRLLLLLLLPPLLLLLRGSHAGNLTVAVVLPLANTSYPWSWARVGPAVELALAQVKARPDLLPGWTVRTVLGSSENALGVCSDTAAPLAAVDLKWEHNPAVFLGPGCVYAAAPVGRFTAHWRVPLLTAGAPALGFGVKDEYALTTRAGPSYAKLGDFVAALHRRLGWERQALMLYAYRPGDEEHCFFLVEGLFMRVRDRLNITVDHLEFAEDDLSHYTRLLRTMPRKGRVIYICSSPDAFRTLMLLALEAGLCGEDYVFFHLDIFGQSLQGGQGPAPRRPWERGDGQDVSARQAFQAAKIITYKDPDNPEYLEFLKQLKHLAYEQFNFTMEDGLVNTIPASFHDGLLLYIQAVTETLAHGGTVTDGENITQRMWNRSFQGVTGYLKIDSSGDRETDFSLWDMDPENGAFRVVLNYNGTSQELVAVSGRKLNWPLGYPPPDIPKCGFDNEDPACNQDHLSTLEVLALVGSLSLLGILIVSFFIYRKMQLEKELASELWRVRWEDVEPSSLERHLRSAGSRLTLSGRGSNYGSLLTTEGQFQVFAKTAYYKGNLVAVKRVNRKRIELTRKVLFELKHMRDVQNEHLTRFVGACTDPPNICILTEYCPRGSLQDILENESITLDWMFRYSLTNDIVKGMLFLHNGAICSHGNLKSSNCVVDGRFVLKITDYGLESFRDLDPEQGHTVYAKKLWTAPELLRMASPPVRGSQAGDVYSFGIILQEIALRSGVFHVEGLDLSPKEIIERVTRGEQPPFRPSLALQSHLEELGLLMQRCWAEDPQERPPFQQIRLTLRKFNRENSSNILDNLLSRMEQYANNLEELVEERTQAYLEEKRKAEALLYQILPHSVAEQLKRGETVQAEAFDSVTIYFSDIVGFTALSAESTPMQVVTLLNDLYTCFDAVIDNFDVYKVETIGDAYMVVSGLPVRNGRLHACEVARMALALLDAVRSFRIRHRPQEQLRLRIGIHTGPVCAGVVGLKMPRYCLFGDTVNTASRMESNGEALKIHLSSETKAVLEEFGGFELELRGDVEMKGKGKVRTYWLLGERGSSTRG
How it was run: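 Cells expressing receptor plus cGMP biosensor are seeded and incubated overnight at 37C, then loaded with GloSensor reagent (2% final) at room temperature for 2 h. Library compounds go on for 30 min. A pre-read precedes agonist (hNppA, 0.1 nM final) and a 20-min readout.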

[12] = target: T1, Tyrosine-protein phosphatase non-receptor type substrate 1 (Homo sapiens) + Leukocyte surface antigen CD47 (Homo sapiens) (UniProt P78324+Q08722); test: CD47-SIRPalpha protein protein interaction - LANCE assay qHTS validation (AID 1347057; active = well fitted curve in the direction sought with a large enough effect in the signal ratio, with a control signal flat, not every such curve was filed as active; the % refers to the signal ratio; note: series mostly up to about 38 µM; 0% is about no effect)
T1 sequence (P78324 whole entry, looked up, the tested form may be a part): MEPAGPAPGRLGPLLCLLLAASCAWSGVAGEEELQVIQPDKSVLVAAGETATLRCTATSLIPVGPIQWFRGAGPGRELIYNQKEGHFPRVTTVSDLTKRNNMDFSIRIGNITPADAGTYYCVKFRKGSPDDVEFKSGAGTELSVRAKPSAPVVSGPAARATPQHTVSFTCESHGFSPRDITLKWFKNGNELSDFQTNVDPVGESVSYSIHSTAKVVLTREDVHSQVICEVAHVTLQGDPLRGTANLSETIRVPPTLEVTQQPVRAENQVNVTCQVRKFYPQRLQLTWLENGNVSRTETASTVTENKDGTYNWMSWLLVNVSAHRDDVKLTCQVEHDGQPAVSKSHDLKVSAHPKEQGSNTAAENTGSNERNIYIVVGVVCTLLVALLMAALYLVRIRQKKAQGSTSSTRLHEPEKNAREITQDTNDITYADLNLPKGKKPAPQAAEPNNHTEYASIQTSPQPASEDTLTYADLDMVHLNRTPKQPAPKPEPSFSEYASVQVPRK
T1 sequence (Q08722 whole entry, looked up, the tested form may be a part): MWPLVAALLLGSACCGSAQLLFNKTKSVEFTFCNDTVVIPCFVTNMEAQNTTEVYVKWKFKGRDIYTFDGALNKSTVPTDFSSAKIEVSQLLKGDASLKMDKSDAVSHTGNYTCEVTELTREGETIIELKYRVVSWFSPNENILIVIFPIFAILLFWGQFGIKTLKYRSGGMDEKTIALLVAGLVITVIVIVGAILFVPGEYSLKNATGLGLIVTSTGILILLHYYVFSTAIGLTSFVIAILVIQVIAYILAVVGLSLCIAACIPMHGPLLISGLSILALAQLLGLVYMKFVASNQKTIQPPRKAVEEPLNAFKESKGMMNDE
How it was run: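 Inhibition of soluble CD47/SIRPalpha ectodomain association by titrated compounds, measured as 665/615 nm time-resolved FRET ratio after sequential 30 min room-temperature incubations.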

[13] = target: T1, Tyrosine-protein phosphatase non-receptor type substrate 1 (Homo sapiens) + Leukocyte surface antigen CD47 (Homo sapiens); test: CD47-SIRPalpha protein protein interaction - HTRF assay qHTS validation (AID 1347058; active = well fitted curve in the direction sought with a large enough effect in the signal ratio, not every such curve was filed as active; the % refers to the signal ratio; note: series mostly up to about 38 µM; 0% is about no effect)
How it was run: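 Soluble extracellular domains (6His-CD47, Avi-tag-biotinylated SIRPalpha) in PBS pH 7.4 with 0.05% IGEPAL CA-630. Compounds were preincubated 30 min at RT with CD47 and anti-His-Eu, then SIRPalpha and SAV-XL665 were added. TR-FRET 665/615 ratio.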

[14] = target: T1, Tyrosine-protein phosphatase non-receptor type substrate 1 (Homo sapiens) + Leukocyte surface antigen CD47 (Homo sapiens); test: CD47-SIRPalpha protein protein interaction - Alpha assay qHTS validation (AID 1347059);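 note: bead proximity luminescence from CD47 binding SIRPalpha after compound preincubation with SIRPalpha; % is set by controls: 0 for no effect and ±100 for the full control effect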
How it was run: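 In PBS (pH 7.4) with 0.05% IGEPAL CA-630, compound is preincubated with biotin-Avi-SIRPalpha ectodomain before His-CD47 ectodomain and affinity beads are added. Light-protected room-temperature incubations; AlphaScreen readout.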

[15] = qHTS Screen of the MIPE 4.0 Collection Against Ewings Sarcoma (EW8) (AID 1259255); note: nearly all actives have a fitted effect of over 35% in size; note: potency is the fitted concentration of half-maximal effect;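 for viability: 100% = DMSO-treated cells and 0% = medium-only wells without cells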
How it was run: as §1

[16] = qHTS assay to identify small molecule inhibitors of chordoma cells - UCH-1 (AID 1259355); note: potency is the fitted concentration of half-maximal effect; series mostly up to about 46 µM; nearly all actives have a fitted effect of over 55% in size
How it was run: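 A 48hr growth-inhibition format: each drug tested at 15 concentrations together with added auranofin, camptothecin, doxorubicin, rubitecan and topotecan, with cell viability quantified as CellTiter-Glo luminescence.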

[17] = qHTS assay to identify small molecule inhibitors of chordoma cells - UCH-2 (AID 1259356); note: series mostly up to about 46 µM; % is set by controls: 0 for no effect and ±100 for the full control effect
[18] = P-glycoprotein substrates identified in KB-8-5-11 adenocarcinoma cell line, qHTS therapeutic library screen (AID 1346987); note: nearly all actives have a fitted effect of over 65% in size; note: potency is the fitted concentration of half-maximal effect; for activity change, negative = cytotoxicity: series mostly up to about 44 µM; % is set by controls: 0 for no effect and ±100 for the full control effect
How it was run: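 Compounds are pinned in dose-response onto KB-8-5-11 cells (500 cells/well, colchicine-free medium) and left 72 h at 37 degree C. CellTiter-Glo luminescence then yields AC50 values.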

[19] = P-glycoprotein substrates identified in KB-3-1 adenocarcinoma cell line, qHTS therapeutic library screen (AID 1346986); note: nearly all actives have a fitted effect of over 60% in size;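 note: potency is the fitted concentration of half-maximal effect; potency is for cytotoxicity meaning loss of cell viability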
How it was run: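 72 h cell-killing screen, 500 cells/well, CellTiter-Glo luminescence. Paired lines KB-3-1/KB-8-5-11; P-gp dependence checked by tariquidar co-treatment and HEK-293 MDR-19 versus empty-vector cells.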

CC(C)c1ccc(Cn2ccc3c4c(N)nc(NC5CC5)nc4ccc32)cc1
active: Potency [1] 9.35 µM | Potency [2] 1.05 µM | Potency [3] 1.32 µM | Potency [4] 14.8 µM | Potency [5] 7.43 µM | Potency [6] 8.33 µM | IC50 (viability decrease) [7] 0.332 µM | Potency [8] 0.743 µM | Potency [9] 3.32 µM

CC[C@@H]1C(=O)N(C)c2cnc(Nc3ccc(C(=O)NC4CCN(C)CC4)cc3OC)nc2N1C1CCCC1
active: Potency [1] 0.0662 µM | Potency [2] 0.0743 µM | Potency [3] 0.0469 µM | IC50 (viability decrease) [7] 0.0132 µM | Potency [8] 0.0093 µM | Potency [9] 0.0332 µM
inactive: Potency [4]

O=c1c2ccccc2nc2n1CCc1c-2[nH]c2ccccc12
active: Potency [11] 1.51 µM
inactive: Potency [1] | Potency [2] | Potency [3] | outcome [10] | Potency [9] | outcome [12] | outcome [13] | outcome [14]

COC(=O)C[C@](O)(CCCC(C)(C)O)C(=O)O[C@@H]1C(OC)=C[C@]23CCCN2CCc2cc4c(cc2[C@H]13)OCO4
active: Potency [16] 0.199 µM | Potency [18] 8.2 µM
inactive: Potency [2] | Potency [15] | Potency [3] | outcome [17] | Potency [9]

C[C@H]1C[C@@H]2[C@@H]([C@@H](O)C[C@@]3(C)[C@H]2CC[C@]3(O)C(=O)CO)[C@@]2(C)C=CC(=O)C=C12
inactive: Potency [1] | Potency [2] | Potency [3] | outcome [17] | Potency [18] | Potency [9]

Cn1c(CNc2ccc(C(=N)N)cc2)nc2cc(C(=O)N(CCC(=O)O)c3ccccn3)ccc21
inactive: Potency [1] | Potency [2] | Potency [3] | Potency [19] | Potency [18] | Potency [9]

C[C@@]12O[C@@H](C[C@]1(O)CO)n1c3ccccc3c3c4c(c5c6ccccc6n2c5c31)CNC4=O
active: Potency [1] 1.18 µM | Potency [2] 0.59 µM | Potency [3] 0.332 µM | Potency [4] 23.5 µM | Potency [6] 23.5 µM | IC50 (viability decrease) [7] 1.66 µM | Potency [19] 0.206 µM | Potency [9] 2.64 µM

C[C@@H]1CN(CC(=O)Nc2ccc3c(c2)Cc2cccc(-c4cc(=O)cc(N5CCOCC5)o4)c2S3)C[C@H](C)O1
active: Potency [1] 23.5 µM | Potency [2] 20.9 µM | Potency [3] 18.7 µM | Potency [9] 18.7 µM
inactive: Potency [18]

CC(=O)c1c(C)c2cnc(Nc3ccc(N4CCNCC4)cn3)nc2n(C2CCCC2)c1=O
active: Potency [1] 18.7 µM | Potency [2] 5.26 µM | Potency [3] 14.8 µM
inactive: Potency [4] | activity change, negative = cytotoxicity [18] 6.87% [at 5.11 µM]

Clc1cccc(-n2nnnc2NCc2ccccc2Oc2ccccn2)c1Cl
inactive: Potency [2] | Potency [15] | Potency [3] | Potency [9]

COc1ccc(-n2nc(C(N)=O)c3c2C(=O)N(c2ccc(N4CCCCC4=O)cc2)CC3)cc1
inactive: Potency [2] | Potency [15] | Potency [3] | Potency [18] | Potency [9]

Cn1cc(-c2[nH]c3cc(NC(=O)[C@H](N)C4CCCCC4)cc4c3c2C=NNC4=O)cn1
active: Potency [2] 0.59 µM | Potency [15] 0.372 µM | Potency [3] 0.372 µM | Potency [5] 14.8 µM | Potency [6] 4.18 µM | IC50 (viability decrease) [7] 2.64 µM | Potency [9] 0.332 µM

COc1cc2c(Nc3ccc(NC(=O)c4ccccc4)cc3)ncnc2cc1OCCCN1CCOCC1
active: Potency [2] 16.6 µM | Potency [15] 1.05 µM | Potency [3] 3.32 µM
inactive: Potency [18]

CCC[C@H](NC(=O)C(C#N)=Cc1cccc(Br)n1)c1ccccc1
active: Potency [2] 7.43 µM | Potency [3] 7.43 µM | IC50 (viability decrease) [7] 26.4 µM | Potency [8] 20.9 µM | Potency [18] 18.7 µM

CC1(C)O[C@@H]2C[C@@H]3[C@H]4C[C@@H](F)C5=CC(=O)C=C[C@]5(C)[C@@]4(F)[C@@H](O)C[C@]3(C)[C@]2(C(=O)CO)O1
inactive: Potency [2] | Potency [3] | outcome [17] | Potency [19] | Potency [18] | Potency [9]

Cc1cc(Nc2cc(NC(=O)c3c(Cl)cccc3Cl)ccn2)nc(N)n1
active: Potency [2] 0.148 µM | Potency [15] 0.187 µM | Potency [3] 0.264 µM | Potency [4] 20.9 µM | Potency [19] 0.326 µM | Potency [18] 935 nM and 1.16 µM | Potency [9] 2.35 µM

COc1cc2ncnc(Nc3ccc(F)c(Cl)c3)c2cc1NC(=O)C=CCN1CCCCC1
active: Potency [2] 2.09 µM | Potency [15] 4.69 µM | Potency [3] 2.96 µM | Potency [5] 20.9 µM | Potency [6] 29.6 µM | IC50 (viability decrease) [7] 16.6 µM | Potency [8] 23.5 µM
inactive: Potency [19] | Potency [18]

Cc1cc(Nc2ncnc3ccc(-c4ccc(CNCCS(C)(=O)=O)o4)cc23)ccc1Oc1ccn2ncnc2c1
active: Potency [2] 14.8 µM | Potency [15] 16.6 µM | Potency [3] 16.6 µM
inactive: Potency [18] | Potency [9]
